Measured values taken from PubChem BioAssay.
The source made the active and inactive calls.

Experiments:
[1] = test system: Wnt5a (protein binding on small-molecule microarray); experiment: Wnt5a binders on small-molecule microarray, primary screen, biophysical, 635/667 nm fluorescence (AID 1142); conditions: 635 nm fluorescence, higher = more signal;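 note: fluorescence read at 667 nm with signal to noise per printed feature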
[2] = cell viability in Huh7 cells, primary screen, cytotoxicity control for HCV replication inhibitor project, CellTiter-Glo luminescence, basal, 48 h (AID 1143); conditions: Huh7 HCV replicon, higher = more signal, called active from +8 up or from −8 down;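 note: Huh7 hepatoma cells carrying a hepatitis C replication reporter with no stimulus; test concentration not given here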
[3] = CREB reporter modulators without forskolin, primary screen, cell-based, PC12, CRE-LacZ reporter, unstimulated (AID 1145); conditions: no forskolin, luminescence, 4.5 h, higher = more signal, called active from +8 up or from −8 down
[4] = CREB reporter modulators under forskolin, primary screen, cell-based, PC12, CRE-LacZ reporter, forskolin-stimulated (AID 1146); conditions: luminescence, 4.5 h, higher = more signal, called active from +8 up or from −8 down;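 note: PC12 cells with 6xCRE LacZ reporter stimulated by forskolin 10 µM; beta-galactosidase reporter signal reflecting CREB driven transcription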
[5] = molecular target: Streptavidin (Streptomyces avidinii) (UniProt P22629); experiment: streptavidin binders on small-molecule microarray, primary screen, artefact control for SMM compound annotation, biophysical, 635/667 nm fluorescence (AID 1147); conditions: streptavidin binding, higher = more signal;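 note: signal reflects streptavidin binding to arrayed compounds as a control protein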
[6] = small-molecule binders of probe aInhba, primary screen, biochemical, small-molecule microarray, 635/667 nm fluorescence (AID 1148); conditions: higher = more signal;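 note: score merges 667nm spot fluorescence with signal-to-noise for antibody binding to printed compounds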
Torsin-1A (Homo sapiens) [7] = molecular target: Torsin-1A (Homo sapiens) (UniProt O14656); experiment: torsin A binders from cell lysate, primary screen, small-molecule microarray, wild-type, 635/667 nm (AID 1149); conditions: COS7 hTOR1A-WT lysate, 635 nm fluorescence, higher = more signal
Torsin-1A (Homo sapiens) [8] = molecular target: Torsin-1A (Homo sapiens) (UniProt O14656); experiment: small-molecule binders of mutant TOR1A in lysate, primary screen, cell lysate, small-molecule microarray, COS7 lysate, 635/667 nm fluorescence (AID 1150); conditions: COS7 hTOR1A mutant lysate, 635 nm fluorescence, higher = more signal;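 note: score pools 667 nm emission and signal to noise measuring lysate protein binding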
[9] = test system: Sonic hedgehog protein (Shh); experiment: small-molecule binders of Shh protein, primary screen, biochemical, small-molecule microarray, 635/667 nm fluorescence (AID 1151); conditions: small-molecule microarray binding, 635 nm fluorescence; higher = more signal;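 note: Shh protein binding to compounds spotted on small-molecule microarray slides; score combines spot fluorescence intensity with signal-to-noise across triplicate slides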

Sequence of Torsin-1A (Homo sapiens) (O14656 whole entry, looked up): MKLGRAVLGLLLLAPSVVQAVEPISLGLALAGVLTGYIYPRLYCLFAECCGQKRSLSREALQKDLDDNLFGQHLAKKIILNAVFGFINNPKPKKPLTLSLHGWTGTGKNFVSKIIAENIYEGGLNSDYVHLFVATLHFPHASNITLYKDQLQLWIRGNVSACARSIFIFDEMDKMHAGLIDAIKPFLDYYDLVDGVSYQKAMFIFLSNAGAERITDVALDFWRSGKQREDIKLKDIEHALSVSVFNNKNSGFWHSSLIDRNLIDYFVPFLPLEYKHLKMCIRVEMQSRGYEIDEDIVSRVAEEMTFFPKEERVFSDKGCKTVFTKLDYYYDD
Sequence of Streptavidin (Streptomyces avidinii) (P22629 whole entry, looked up): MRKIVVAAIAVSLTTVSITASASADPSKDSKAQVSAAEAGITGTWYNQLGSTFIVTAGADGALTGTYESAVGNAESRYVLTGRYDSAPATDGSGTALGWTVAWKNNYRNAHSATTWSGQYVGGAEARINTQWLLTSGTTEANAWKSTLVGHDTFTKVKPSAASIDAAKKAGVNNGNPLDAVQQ

Row | Compound | composite z-score [1] | z-score [2] | z-score [3] | z-score [4] | composite z-score [5] | composite z-score [6] | composite z-score (Torsin-1A (Homo sapiens) [7]) | composite z-score (Torsin-1A (Homo sapiens) [8]) | composite z-score [9]
1 | CC(C)N1CC=CC23O[C@@H]4/C=C\CCCOC(=O)C4[C@H]2C(=O)N(CCO)[C@@H]3C1=O (some centres not stated) | -0.0732 | -1.04 (inactive) | -0.358 (inactive) | -0.457 (inactive) | -0.0353 | -0.0695 | -0.373 | -0.582 | 0.289
2 | COC(=O)c1c(CC[C@@H](CO)NC(=O)N[C@H](Cn2cc(-c3cncn3C)nn2)C(C)C)oc(C(C)=O)c1C(=O)OC | 0.0781 | -3.48 (inactive) | 1.01 (inactive) | -1.4 (inactive) | 0.341 | -0.282 | 0.422 | 0.368 | 0.75
3 | CCN1C(C)=C(C(=O)OC)[C@@H](c2ccccc2)N2C(=O)[C@](O)(C(=O)OC)[C@@H](c3ccccc3)C(C(C)=O)=C12 | 0.223 | -5.29 (inactive) | 0.106 (inactive) | -1.04 (inactive) | -0.0371 | -0.177 | 0.142 | 0.355 | 1.75
4 | C=C(CCCC)C(=O)CC[C@@H](OC(=O)c1cccnc1)c1cccc(OCCO)c1 | 0.38 | -1.85 (inactive) | 17.7 (active) | -0.315 (inactive) | -0.0743 | -0.0762 | 1.08 | 0.0906 | 1.17
5 | C=CCOC(=O)[C@@H]1[C@H]2C(=O)O[C@H](c3ccccc3)[C@H](c3ccccc3)N2[C@H](c2ccc(OCCOC(=O)[C@H]3C[C@H]4C(=O)N5CCC[C@H]5C(=O)N4[C@H]3c3ccc(O)cc3)cc2)[C@@]12C(=O)Nc1ccccc12 | 1.32 | -3.23 (inactive) | -0.402 (inactive) | -1.32 (inactive) | 0.239 | 1.03 | 0.885 | 0.283 | 1.68
6 | CO[C@@H]1COC(=O)CC=C[C@@H](C)[C@H](OC)COC(=O)CC=C[C@H]1C | -0.0731 | -0.147 (inactive) | -0.658 (inactive) | -0.82 (inactive) | -0.428 | -0.253 | 0.685 | 0.349 | 1.29
7 | CO[C@@H]1COC(=O)[C@@H]2CCCN2C(=O)CC=C[C@@H](C)[C@H](OC)COC(=O)[C@@H]2CCCN2C(=O)CC=C[C@H]1C | -0.137 | -0.381 (inactive) | -0.292 (inactive) | -0.559 (inactive) | -0.613 | -0.179 | 0.985 | 0.306 | 2.1
8 | COCCCNC(=O)[C@@]1(Sc2ccc(C)cc2)CC(=O)N(Cc2cc(C(F)(F)F)cc(C(F)(F)F)c2)[C@@H]1c1ccc(CO)cc1I | -0.265 | -1.47 (inactive) | 1.01 (inactive) | 0.264 (inactive) | -0.713 | -0.123 | -0.083 | -0.693 | -0.612
9 | CCN1C(C)=C(C(=O)OC)[C@@H](c2ccccc2)N2C(=O)[C@@]3(C(=O)OC)O[C@@]12[C@@H]1C(=O)N(C)C(=O)[C@@H]13 | 0.601 | -0.674 (inactive) | 0.922 (inactive) | -1.21 (inactive) | 0.233 | -0.157 | 0.587 | 0.368 | 0.971
10 | Cc1ccc(S[C@]2(C(=O)O)CC(=O)N(Cc3ccccc3)[C@@H]2c2ccc(CO)cc2)cc1 | 0.0167 | -1.22 (inactive) | -0.412 (inactive) | -0.84 (inactive) | -0.185 | -0.154 | 0.0253 | 0.12 | 0.0306
11 | O=C1c2ccccc2[C@](Cc2ccccc2I)(C(=O)O)[C@H](c2ccc(CO)cc2)N1C1CCCCC1 | 0.818 | -4.42 (inactive) | 0.001 (inactive) | -0.298 (inactive) | 0.947 | 0.0676 | 0.0702 | 0.76 | 0.636
12 | C=C(COC)/C(=C/C[C@@H](OC(C)=O)c1cccc(OCCO)c1)c1cc(C(=O)OC)ccc1OC | 0.0467 | -1.42 (inactive) | 4.69 (inactive) | -1.89 (inactive) | -0.798 | -0.0221 | 0.284 | -0.0193 | 0.654
13 | O=C1O[C@@H](c2ccccc2)[C@@H](c2ccccc2)N2[C@@H](c3ccc(O)cc3)[C@]3(C(=O)Nc4ccccc43)[C@@H](C(=O)N3CCN(c4ncccn4)CC3)[C@H]12 | -0.0063 | -5 (inactive) | -0.815 (inactive) | -0.245 (inactive) | -0.6 | -0.178 | 0.828 | 0.232 | -0.0193
14 | CO[C@H]1O[C@H](CO)[C@@H](OC(=O)CCc2ccccc2)[C@@H]2OC(=O)[C@H](Cc3cccc(Br)c3)C/C=C/C[C@@H](Cc3cccc(Br)c3)C(=O)O[C@@H]12 | -0.0182 | -3.47 (inactive) | -0.198 (inactive) | -0.896 (inactive) | -0.115 | -0.147 | 1.07 | 0.358 | -0.149
15 | O=C(NCC(O)CO)[C@]1(Cc2ccccc2)N=C(c2ccc(OCCCO)cc2)O[C@@H]1c1ccccc1 (some centres not stated) | 0.454 | -3.91 (inactive) | 0.171 (inactive) | -1.08 (inactive) | 1.38 | 0.633 | 0.379 | 1.81 | -0.617
16 | CCCNC(=O)[C@@H]1c2ccccc2C(=O)N(Cc2cc(F)cc(C(F)(F)F)c2)[C@H]1c1ccc(CO)cc1 | 0.411 | -2.08 (inactive) | -0.529 (inactive) | -1.53 (inactive) | 0.568 | 0.157 | 0.528 | 0.457 | 1.93
17 | C=CC[C@]1(C(=O)OC)N=C(c2ccc(OCCCO)cc2)O[C@H]1c1ccccc1CN=[N+]=[N-] | 0.832 | -3.72 (inactive) | 5.1 (inactive) | -0.911 (inactive) | -1.12 | 0.0232 | 0.101 | -0.0021 | 0.0034
18 | CC(C)CN1C(=O)[C@@]2(Cc3ccccc31)c1ccccc1C(=O)N(C1CCCCC1)[C@H]2c1ccc(CO)cc1 | -0.194 | -2.02 (inactive) | -0.152 (inactive) | -0.876 (inactive) | -1.12 | -0.208 | -0.475 | -0.488 | -0.264
19 | CO[C@@H]1COC(=O)[C@H](C)NC(=O)CC=C[C@@H](C)[C@H](NS(=O)(=O)c2ccc(C)cc2)COC(=O)CC=C[C@@H]1C | 0.0543 | 0.189 (inactive) | -0.0234 (inactive) | -0.445 (inactive) | -0.193 | -0.145 | 0.56 | 0.252 | 0.0208
20 | Cc1ccc(S(=O)(=O)c2cc3oc2CC[C@@H](CO)NC(=O)N(C)Cc2cn(nn2)C[C@H](Cc2ccccc2)NC3=O)cc1 | -0.0319 | -0.0124 (inactive) | -0.332 (inactive) | -0.58 (inactive) | -0.183 | -0.0335 | 0.285 | 0.501 | 0.0007
21 | COC(=O)C1=C(C)N(Cc2ccccc2)c2c(C(=O)OC)c(C(=O)OC)c(C(=O)OC)c(=O)n2[C@@H]1c1ccccc1 | 0.191 | -0.233 (inactive) | 4.26 (inactive) | -1.23 (inactive) | 0.125 | 0.0503 | 0.285 | 0.505 | 0.426
22 | C[C@@H]1C=CCC(=O)OC[C@H]2O[C@@H](C=C[C@@H]2O)[C@H](C)C=CCC(=O)OC[C@H]2O[C@H]1C=C[C@@H]2O | 0.375 | -5.78 (inactive) | 0.247 (inactive) | -0.724 (inactive) | 0.412 | 0.357 | 0.997 | 0.515 | 2.24
23 | CC(C)[Si]1(C(C)C)O[C@@H](c2ccccc2)c2cc(C3CC3)nc(-c3ccc(Oc4ccccc4)cc3)c21 | -0.217 | -0.313 (inactive) | 0.0176 (inactive) | -0.59 (inactive) | -0.646 | -0.0082 | -0.617 | -0.0373 | -0.239
